DAX1 inh-1: DAX1 (NR0B1) inhibitors, primary screen, cell-based, HEK293, Gal4-DAX1, luciferase luminescence; HEK293 Gal4-DAX1 luciferase reporter; actives 0.99% (n = 340,000); Nuclear receptor subfamily 0 group B member 1 (Homo sapiens), P51843; inhibition, % at 6.75 µM;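 active = inhibition above the mean over all tested compounds plus 3 SD, cut at about 4.2% in these data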;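 note: inhibition shows as a rise in luminescence from relieved DAX1 repression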
Target sequence (P51843 207-470 limits assumed): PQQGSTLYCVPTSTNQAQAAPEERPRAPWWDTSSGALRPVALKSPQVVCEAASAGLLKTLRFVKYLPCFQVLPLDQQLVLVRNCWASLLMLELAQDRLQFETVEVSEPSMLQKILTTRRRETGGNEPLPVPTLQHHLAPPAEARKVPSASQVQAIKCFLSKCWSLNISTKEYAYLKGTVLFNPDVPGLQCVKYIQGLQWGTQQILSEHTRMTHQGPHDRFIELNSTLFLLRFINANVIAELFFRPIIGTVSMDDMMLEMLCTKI
ssDAF12 agonist: S. stercoralis DAF-12 nuclear receptor activators, primary screen, cell-based, luminescence, HEK293, GRIP1 co-expression, lit1-tk-luc. actives 1% (n = 370,000). AID 652126, 2013. activation, % at 6.8 µM. HEK293 ssDAF-12/GRIP1 lit1-tk-luc reporter; % of 3 µM dafachronic acid response;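 active = activation above the mean over all tested compounds plus 3 SD, cut at about 0.9% in these data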
hgDAF12 agonist: H. glycines DAF-12 receptor agonists, primary screen, cell-based, luminescence, HEK293, GAL4 fusion, UAS-luciferase; activation, % at 6.8 µM; HEK293 GAL4-hgDAF12 UAS-luciferase reporter, agonist luminescence; normalized to butyrate control; actives 1.8% (n = 370,000); AID 687014, 2013; Nuclear hormone receptor DAF-12 (Heterodera glycines), GAL4 fusion;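 active = activation above a cutoff set at the mean of all screened compounds plus 3 SD, cut at about 10% in these data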
DAX1 inh-2: DAX1 (NR0B1) inhibitors on StAR promoter, primary screen, cell-based, luminescence, SF-1 (NR5A1), full-length DAX-1; HEK293T StAR-luciferase reporter, SF-1/DAX-1 repression relief; inhibition, % at 6.8 µM; AID 652010, 2013; actives 1.1% (n = 370,000);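 active = inhibition above the mean over all tested compounds plus 3 SD, cut at about 3.6% in these data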;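 note: higher inhibition means more luminescence from relief of DAX-1 repression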
hcDAF12 agonist: H. contortus DAF-12 nuclear receptor activators, primary screen, cell-based, luminescence, HEK293, lit1-tk-luc reporter; HEK293 hcDAF-12 lit1-tk-luc reporter; 0% DMSO, 100% Δ7-dafachronic acid; AID 652067, 2013; actives 1.4% (n = 370,000); activation, % at 6.8 µM;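 active = activation above the mean of all tested compounds plus 3 SD, cut at about 5.5% in these data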
Of the large screens only hits and unclear results are named; the others gave an inactive call. This is a sample that favours compounds with a hit; in the whole collection about 4.1% have one here.

O=C1OC(Cc2ccccn2)C(O)=C1C1=NCCCCN1 (configuration not stated)	DAX1 inh-1 5.3, hgDAF12 agonist 13
Cn1c2ccccc2c2nnc(SCC(N)=O)nc21	ssDAF12 agonist 0.9
COC(=O)[C@]12C[C@H](CC(=O)NCC3CCCCC3)C(=O)N(Cc3ccc(Cl)cc3Cl)C1=C[C@H](C(C)C)O[C@@H]2C1CC1	none (no result: DAX1 inh-1)
CN(CCCC1CCCC1)C(=O)CCc1nnc(-c2ccccc2)o1	DAX1 inh-1 5.4, hgDAF12 agonist 11.9
Cc1ccc(-n2nc3ccc(N)cc3n2)cc1Cl	hcDAF12 agonist 6.2
CC(Oc1ccccc1)C(=O)N/N=C/c1ccccn1 (configuration not stated)	none
CSc1ccccc1C(=O)Nc1nc2ccccc2c(=O)[nH]1	none
Cc1ccc(NC(=S)N=Nc2c(O)[nH]c3ccccc23)cc1	none
COc1ccc(CCNC(=O)c2ccc3nc[nH]c3c2)cc1	none
CN(CC(=O)Nc1cccc(F)c1)C(=O)c1cccc(S(=O)(=O)N2CCN(Cc3ccccc3)CC2)c1	ssDAF12 agonist 11
COc1ccccc1Cc1c(-c2ccc(OC)c(OC)c2)nc2c3ccccc3ccn12	none (no result: DAX1 inh-1)
Cc1ccc(C(=O)Oc2ccc(/C=C3\C(=N)N4N=C(N5CCOCC5)SC4=NC3=O)cc2)cc1	hgDAF12 agonist 12
C/C(=N\NC(=O)c1c(Cl)cnn1C)c1cccnc1	DAX1 inh-2 4.3
CCCc1c(C(=O)N/N=C/c2ccccc2C(F)(F)F)nnn1-c1nonc1N	none
COc1ccc(Cc2c(-c3ccc(C)cc3)nc3c(C)cc(Br)cn23)c(C)c1	ssDAF12 agonist 1.1 (no result: DAX1 inh-1)
NC(=O)C1(Nc2ccc(-c3ccc(Cl)cc3)cc2)CCCC1	none
CN(C)CCCN=Cc1c(-c2ccccc2)[nH]n(-c2nc3ccccc3s2)c1=O	none
N#C/C(=C/c1ccc(-c2cc([N+](=O)[O-])ccc2Cl)o1)C(N)=O	DAX1 inh-1 9.3
COc1ccc(-n2c(SCC(=O)Nc3ccccc3-c3ccccc3)nnc2-c2ccccn2)cc1	none (no result: DAX1 inh-1)
O=C(NC1CCCCC1)Oc1ccccc1	DAX1 inh-1 6.9
CC(C)(C)NC(=O)CSc1nnc(-c2ccccn2)n1Cc1ccccc1	none
O=C(Nc1ccc(F)cc1)NC1CCCCCCC1	hgDAF12 agonist 12.4
Cc1ccc(OCCSc2nc3ccccc3n2CC(=O)O)cc1C	none
CSCCC(c1nc2ccccc2[nH]1)n1c(-c2ccc3ncccc3c2)nc2ccccc21 (configuration not stated)	hgDAF12 agonist 11 (no result: DAX1 inh-1)
CCC(C)[C@H](NC(=O)N1CC(=O)Nc2ccccc21)C(=O)N[C@@H](C(=O)O)c1ccccc1 (some centres not stated)	none
CCOc1cc2c(cc1O)C(=NOC)CC1C2CCC2(C)C(O)CCC12 (configuration not stated)	DAX1 inh-2 4.3
O=C(/C=C/Nc1ccccc1)c1ccccc1	hgDAF12 agonist 11.1, DAX1 inh-2 3.8, hcDAF12 agonist 6.5
COc1cc(C(=O)Nc2ccc3c(c2)ncn3C(C)(C)C)cc(OC)c1OC	none
Cc1nc(NC(=O)c2ccccc2)sc1-c1cc(C(=O)O)nn1Cc1ccccc1	none
COc1ccc(C2N(c3ccc(C)cc3)CCN2c2ccc(C)cc2)cc1O	DAX1 inh-1 4.9
O=C(c1ccco1)n1c(=S)nc2ccccn21	hgDAF12 agonist 11.6
Cc1occc1C(=O)NN=C1C2CC3CC(C2)CC1C3	DAX1 inh-2 4.0
O=S(=O)(c1ccc(F)cc1)N1CCN(CC2CC3C=CC2C3)CC1 (configuration not stated)	hcDAF12 agonist 6.5
N#Cc1c(F)cccc1NCCCn1ccnc1	DAX1 inh-1 4.6

Screening results (PubChem)
